Each structure is given as a SMILES string. Activity calls are given as the source filed them.

Test [1] is described as follows: small molecules captured by biotinylated probe aFSTL3 – biochemical, small-molecule microarray, fluorescence 635/667, stem cell growth factor project, primary screen (AID 1064).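 Further: measures binding of the biotinylated anti-FSTL3 antibody to printed compounds.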 The following applies: higher = more signal.
Test [2] can be described thus: binders from COS7 lysate, DM2A8 probe, primary screen, torsin A project, cell lysate, small-molecule microarray, fluorescence 635/667 (AID 1065). The conditions noted are these: higher = more signal, COS7 lysate expressing mutant human TOR1A.
Test [3] in a line: small molecules captured by biotinylated probe aFGF2 – biochemical, small-molecule microarray, fluorescence 635/667, stem cell growth factor project, primary screen (AID 1067).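 Further: measures binding of biotinylated aFGF2 protein to printed compounds on slides; z-score merges feature fluorescence and signal-to-noise across triplicate slides.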 The conditions noted are these: higher = more signal.
Test [4] is described as follows: small molecules captured by biotinylated probe aFGF10 – biochemical, small-molecule microarray, fluorescence 635/667, stem cell growth factor project, primary screen (AID 1071).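 Further: score merges 667 nm spot intensity and signal to noise from triplicate slides.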 The conditions noted are these: higher = more signal.
The target of test [5] is Neurogenic locus notch homolog protein 2 (Homo sapiens) (UniProt Q04721). Briefly: small molecules binding Notch2 protein – biochemical, small-molecule microarray, 635 nm fluorescence, stem cell growth factors, primary screen (AID 1073). The following applies: higher = more signal.
For test [6], the target named is Pro-neuregulin-1, membrane-bound isoform (Homo sapiens) (UniProt Q02297). As to the kind of experiment: small molecules binding neuregulin-1 protein – biochemical, small-molecule microarray, fluorescence 635/667, psychiatric disease protein project, primary screen (AID 1075).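 Further: score combines 667 nm spot fluorescence with signal to noise.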 The following applies: NRG1 binding, 635 nm fluorescence, higher = more signal.
Test [7] concerns Neuregulin-1 EGF-like domain. Briefly: small molecules binding NRG1 EGF domain – biochemical, small-molecule microarray, 635 nm fluorescence, primary screen (AID 1081).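 Further: binding of the protein to compounds printed on small-molecule microarray slides.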 The conditions noted are these: higher = more signal.
Test [8] is described as follows: FRG1 expression reporter modulators in myotubes – cell-based, C2C12 myotubes, firefly/Renilla luciferase, luminescence, FRG1 inhibition for FSHD, primary screen (AID 1084). The conditions noted are these: FRG1 promoter luciferase, higher = more signal, called active from +8 up or from −8 down.
The nature of test [9]: small molecules captured by biotinylated probe aFST – biochemical, small-molecule microarray, fluorescence 635/667, stem cell growth factor project, primary screen (AID 1086).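 Further: score merges 667 nm fluorescence with signal-to-noise of each printed compound spot.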 The following applies: higher = more signal.
A short description of test [10]: binders of probe aHhip on microarray, primary screen, stem cell growth factor project, biochemical, small-molecule microarray, fluorescence 635/667 (AID 1087).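 Further: score merges spot fluorescence at 667nm with spot signal to noise ratio.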 The following applies: higher = more signal.
Test [11] has as its system PRMT1 (protein arginine N-methyltransferase 1). As to the kind of experiment: small molecules binding arginine methyltransferase PRMT1 – biochemical, small-molecule microarray, 635 nm fluorescence, primary screen (AID 1088).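 Further: binding of Prmt1 protein to compounds spotted on small-molecule microarray slides.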 The following applies: higher = more signal.
A short description of test [12]: growth effects on S. cerevisiae YJM789 – YJM789 clinical isolate, OD600, 24 h, basal, primary screen (AID 1089).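 Further: growth of clinical yeast isolate S. cerevisiae YJM 789 seeded 1000 cells per well; test concentration not given here.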 The conditions noted are these: higher = more signal, called active from +8 up or from −8 down.
Test [13] is described as follows: S. pombe growth modifiers, basal conditions – strain 972, OD600, 24 h, no modulator, primary screen (AID 1090).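 Further: basal condition with compound alone and no growth modifier present; test concentration not given here.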 The conditions noted are these: S. pombe 972 growth, higher = more signal, called active from +8 up or from −8 down.
Test [14] is described as follows: budding yeast growth modifiers under rapamycin – strain BY4716, OD600, 96 h, primary screen (AID 1091). Further: test concentration not given here. The following applies: S. cerevisiae BY4716 + rapamycin, higher = more signal, called active from +8 up or from −8 down.
Test [15] deals with Torsin-1A-interacting protein 2 (Homo sapiens) (UniProt Q8NFQ8). Briefly: small molecules binding lysate-expressed LULL1 – cell lysate, human LULL1 lysate, 635/667 nm fluorescence, primary screen (AID 1092).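 Further: probe is lysate of COS7 cells overexpressing human LULL1; score merges per-feature 667 nm fluorescence with signal-to-noise.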 The conditions noted are these: small-molecule microarray, hLULL1 lysate binding, 635 nm fluorescence; higher = more signal.
A short description of test [16]: optical density change of DRC41 E. coli – strain DRC41, OD650, 24 h, E. coli filamentation project, primary screen (AID 1093).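 Further: MC1000 strain lacking acrAB efflux and sulA so SOS filamentation is blocked; test concentration not given here.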 The following applies: E. coli DRC41 growth, higher = more signal, called active from +8 up or from −8 down.
Test [17] in a line: probe aLefty2 binding to arrayed compounds – biochemical, biotinylated probe, 635/667 nm fluorescence, primary screen (AID 1094).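 Further: score merges spot fluorescence near 667 nm with spot signal-to-noise ratio.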 The following applies: small-molecule microarray, higher = more signal.
The subject of test [18] is Noggin (protein binding on small-molecule microarray). Briefly: small molecules binding Noggin protein – biochemical, 635/667 nm fluorescence, primary screen (AID 1095).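 Further: score merges 667 nm feature fluorescence with signal to noise over triplicate slides.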 The conditions noted are these: 635 nm fluorescence, higher = more signal.
The target of test [19] is Neurogenic locus notch homolog protein 3 (Homo sapiens) (UniProt Q9UM47). Briefly: small molecules binding NOTCH3 protein – biochemical, 635/667 nm fluorescence, primary screen (AID 1096). The conditions noted are these: small-molecule microarray, 635 nm fluorescence, higher = more signal.
Test [20] can be described thus: probe aEGFR binding to arrayed compounds – biochemical, biotinylated probe, 635/667 nm fluorescence, primary screen (AID 1097).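 Further: probe is a biotinylated anti-EGFR antibody binding compounds printed on slides; score combines fluorescence near 667 nm and signal to noise of each spot.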 The following applies: small-molecule microarray, higher = more signal.

Sequence of Neurogenic locus notch homolog protein 3 (Homo sapiens) (Q9UM47 whole entry, looked up): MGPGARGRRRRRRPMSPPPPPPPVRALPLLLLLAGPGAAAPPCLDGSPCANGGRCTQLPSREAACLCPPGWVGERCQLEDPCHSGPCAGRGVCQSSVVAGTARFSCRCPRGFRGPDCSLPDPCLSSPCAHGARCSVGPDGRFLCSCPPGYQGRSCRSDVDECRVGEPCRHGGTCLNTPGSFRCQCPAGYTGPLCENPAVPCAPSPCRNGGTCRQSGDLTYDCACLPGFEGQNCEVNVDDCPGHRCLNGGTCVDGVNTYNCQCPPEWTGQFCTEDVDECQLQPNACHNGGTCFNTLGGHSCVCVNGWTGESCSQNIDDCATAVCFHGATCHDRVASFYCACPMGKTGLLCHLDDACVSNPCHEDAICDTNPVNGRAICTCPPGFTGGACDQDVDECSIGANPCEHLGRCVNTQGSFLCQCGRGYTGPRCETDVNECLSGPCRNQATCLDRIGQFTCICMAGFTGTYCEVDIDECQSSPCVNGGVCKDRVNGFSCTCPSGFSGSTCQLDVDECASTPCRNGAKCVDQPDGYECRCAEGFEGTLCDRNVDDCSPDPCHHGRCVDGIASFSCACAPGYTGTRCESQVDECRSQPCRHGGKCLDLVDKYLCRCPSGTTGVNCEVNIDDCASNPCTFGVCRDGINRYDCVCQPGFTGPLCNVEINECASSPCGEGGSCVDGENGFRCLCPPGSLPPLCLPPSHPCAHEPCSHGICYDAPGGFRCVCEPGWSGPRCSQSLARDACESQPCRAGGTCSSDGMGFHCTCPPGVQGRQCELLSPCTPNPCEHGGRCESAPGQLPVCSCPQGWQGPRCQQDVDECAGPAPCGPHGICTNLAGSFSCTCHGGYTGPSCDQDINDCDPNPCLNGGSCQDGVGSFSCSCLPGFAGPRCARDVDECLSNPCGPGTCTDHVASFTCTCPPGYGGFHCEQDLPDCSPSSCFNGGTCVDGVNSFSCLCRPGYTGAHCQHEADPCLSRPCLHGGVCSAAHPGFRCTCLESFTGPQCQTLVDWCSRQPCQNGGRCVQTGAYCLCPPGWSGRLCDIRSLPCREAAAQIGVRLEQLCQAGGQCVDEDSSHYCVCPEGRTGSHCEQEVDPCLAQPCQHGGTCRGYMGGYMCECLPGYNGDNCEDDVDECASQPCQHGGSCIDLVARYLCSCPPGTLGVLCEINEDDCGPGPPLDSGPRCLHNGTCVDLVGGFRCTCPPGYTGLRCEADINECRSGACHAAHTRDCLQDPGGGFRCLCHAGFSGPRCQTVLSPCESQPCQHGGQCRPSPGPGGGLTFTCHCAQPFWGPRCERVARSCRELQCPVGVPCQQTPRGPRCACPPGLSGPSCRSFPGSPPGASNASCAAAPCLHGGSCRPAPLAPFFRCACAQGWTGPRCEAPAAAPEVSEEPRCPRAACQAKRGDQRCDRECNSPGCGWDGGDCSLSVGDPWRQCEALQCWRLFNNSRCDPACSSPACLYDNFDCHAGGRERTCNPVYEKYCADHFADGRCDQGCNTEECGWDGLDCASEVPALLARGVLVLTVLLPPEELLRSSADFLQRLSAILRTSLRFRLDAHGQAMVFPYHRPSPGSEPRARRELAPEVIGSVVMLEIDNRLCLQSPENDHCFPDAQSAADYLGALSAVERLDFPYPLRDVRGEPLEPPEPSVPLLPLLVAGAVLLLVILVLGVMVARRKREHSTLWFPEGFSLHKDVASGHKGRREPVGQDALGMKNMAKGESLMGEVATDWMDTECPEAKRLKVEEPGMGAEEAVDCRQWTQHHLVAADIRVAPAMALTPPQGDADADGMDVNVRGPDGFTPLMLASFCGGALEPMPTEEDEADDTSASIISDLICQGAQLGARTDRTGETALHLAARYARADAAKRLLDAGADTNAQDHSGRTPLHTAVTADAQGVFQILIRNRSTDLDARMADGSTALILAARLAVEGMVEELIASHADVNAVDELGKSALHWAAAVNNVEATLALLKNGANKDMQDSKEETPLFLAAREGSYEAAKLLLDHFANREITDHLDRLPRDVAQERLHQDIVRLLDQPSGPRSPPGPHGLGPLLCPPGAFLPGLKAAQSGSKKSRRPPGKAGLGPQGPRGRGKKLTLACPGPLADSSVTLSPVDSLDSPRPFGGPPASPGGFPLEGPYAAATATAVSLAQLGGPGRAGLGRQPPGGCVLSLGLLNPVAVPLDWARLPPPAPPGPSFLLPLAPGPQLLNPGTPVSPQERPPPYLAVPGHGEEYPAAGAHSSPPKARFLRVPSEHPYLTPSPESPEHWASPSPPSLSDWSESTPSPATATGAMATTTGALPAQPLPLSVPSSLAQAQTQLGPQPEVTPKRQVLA
Sequence of Torsin-1A-interacting protein 2 (Homo sapiens) (Q8NFQ8 whole entry, looked up): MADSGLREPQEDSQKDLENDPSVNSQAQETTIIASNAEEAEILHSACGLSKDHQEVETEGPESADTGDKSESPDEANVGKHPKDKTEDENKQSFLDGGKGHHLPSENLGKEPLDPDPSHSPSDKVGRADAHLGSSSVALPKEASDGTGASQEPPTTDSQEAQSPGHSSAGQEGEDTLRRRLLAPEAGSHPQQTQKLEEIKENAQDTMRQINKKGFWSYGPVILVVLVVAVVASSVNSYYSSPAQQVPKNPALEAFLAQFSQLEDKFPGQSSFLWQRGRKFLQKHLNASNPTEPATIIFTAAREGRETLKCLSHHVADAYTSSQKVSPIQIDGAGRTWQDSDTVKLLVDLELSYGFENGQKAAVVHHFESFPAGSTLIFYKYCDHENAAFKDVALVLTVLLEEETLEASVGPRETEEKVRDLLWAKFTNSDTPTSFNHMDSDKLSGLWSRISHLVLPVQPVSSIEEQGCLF
Sequence of Pro-neuregulin-1, membrane-bound isoform (Homo sapiens) (Q02297 whole entry, looked up, the tested form may be a part, canonical isoform): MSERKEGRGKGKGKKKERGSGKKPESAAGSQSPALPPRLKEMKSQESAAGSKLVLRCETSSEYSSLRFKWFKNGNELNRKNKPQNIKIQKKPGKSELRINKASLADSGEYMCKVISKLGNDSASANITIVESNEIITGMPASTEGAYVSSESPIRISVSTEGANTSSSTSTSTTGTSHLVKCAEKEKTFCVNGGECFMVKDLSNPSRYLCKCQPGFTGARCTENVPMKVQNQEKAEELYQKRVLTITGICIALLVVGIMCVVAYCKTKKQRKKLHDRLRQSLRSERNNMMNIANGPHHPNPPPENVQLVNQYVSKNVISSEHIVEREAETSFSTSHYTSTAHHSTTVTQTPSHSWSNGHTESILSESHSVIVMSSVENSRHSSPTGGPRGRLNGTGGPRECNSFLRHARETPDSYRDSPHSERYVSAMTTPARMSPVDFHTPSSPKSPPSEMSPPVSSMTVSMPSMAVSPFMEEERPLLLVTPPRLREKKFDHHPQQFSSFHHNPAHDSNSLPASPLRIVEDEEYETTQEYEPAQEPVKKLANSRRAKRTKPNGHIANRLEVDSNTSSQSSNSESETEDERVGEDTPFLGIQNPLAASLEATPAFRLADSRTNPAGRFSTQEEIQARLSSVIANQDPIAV

Consider `COc1ccc([Si](C)(C)[C@H]2[C@H](CC(=O)N3CCC[C@H]3CO)O[C@@]3(C(=O)N(Cc4cccc(N5CCOC5=O)c4)c4ccccc43)[C@@H]2C)cc1`, for which the composite z-score in test [1] was -0.308; in [2], 0.358; in [3], -0.042; in test [4] it was 0.141; in test [5], 0.143; in [6], 0.662. The composite z-score in test [7] is 0.876; in test [9] it was 0.548; in test [10] it was -0.169; in test [11] it was 1.55; in [15] it was 1.02; in test [17], -0.23. The composite z-score in test [18] was 1.28; in [19] it was 1.11; in [20] it was -0.0271. Besides, the z-score in test [8] is -3.92 (inactive); in [12], -1.53 (inactive); in test [13], 0.239 (inactive); in test [14], -1.71 (inactive); in test [16], 1.78 (inactive).

`C[N+](C)(C)CCCCCCNC(=O)[C@H]1C[C@H]2C(=O)N[C@@H](Cc3ccccc3)C(=O)N2[C@H]1c1cccc(OCCO)c1`: the composite z-score in test [1] was -0.429; in [2], 0.652; in test [3], -0.0266; in test [4], 0.293; in test [5] it was 0.357; in test [6], 0.318. In addition, the composite z-score was 1.31 in [7]; -0.0975 in test [9]; -0.0645 in test [10]; 1.15 in test [11]; 3.05 in [15]; 0.0028 in [17]. In addition, the results for the composite z-score in test [18], in [19] and in [20] were 1.13, 0.953 and -0.0152, respectively. The z-score was 3.64 (inactive) in [8]; -0.776 (inactive) in [12]; 0.703 (inactive) in test [13]; -0.282 (inactive) in [14]; -0.0145 (inactive) in test [16].

For the molecule `CCCC=C(CCC)[C@@H](NS(=O)(=O)c1ccc(Cl)cc1)c1ccc(C(=O)OC)cc1`, the composite z-score in test [1] was -0.172; in test [2], -0.114; in [3], -0.0841; in test [4], 0.484; in test [5], 0.41; in test [6], -0.194. Moreover, the composite z-score is 0.866 in [7]; 0.0699 in test [9]; -0.236 in test [10]; 0.687 in test [11]; 0.735 in test [15]; 0.0007 in test [17]. The composite z-score was -0.392 in test [18], -1.6 in [19] and 0.0219 in [20]. Besides, the z-score in [8] is 2.58 (inactive); in [12], -0.288 (inactive); in test [13], 0.745 (inactive); in test [14] it was -0.825 (inactive); in test [16], 0.0177 (inactive).

For the molecule `O=C(NCc1ccccc1)[C@@H]1c2ccccc2C(=O)N(C2Cc3ccccc3C2)[C@H]1c1ccc(CO)cc1`, the composite z-score in test [1] was 0.335; in test [2], 0.0455; in [3], 0.0017; in [4], 0.526; in test [5], 0.501; in test [6], 1.02. Moreover, the composite z-score in [7] is 0.971; in test [9], 0.435; in [10] it was -0.181; in test [11], 1.56; in test [15], 2.03; in [17], 0.126. The composite z-score in [18] came to 0.149; in test [19], 1.03; in [20], 0.194. The z-score in [8] was -2.38 (inactive); in [12] it was 0.106 (inactive); in [13], 0.287 (inactive); in test [14], 0.644 (inactive); in test [16], -0.874 (inactive).

For `C=CC[C@@]1(C(=O)N2CCCCC2)N=C(c2ccc(OCCCO)cc2)O[C@@H]1c1ccccc1CN=[N+]=[N-]`, the composite z-score was determined as 0.134 in [1]; 0.432 in [2]; 0.084 in [3]; 0.378 in test [4]; 1.6 in test [5]; 1.8 in [6]. Moreover, the composite z-score in test [7] is 1.32; in test [9], 0.938; in test [10], -0.219; in [11], 1.55; in [15] it was 3.67; in test [17] it was 0.178. For the same molecule, the values for the composite z-score in [18], in [19] and in test [20] were 0.648, 1.08 and 0.0528, respectively. The z-score in [8] was -1.43 (inactive); in [12], -1.87 (inactive); in test [13], 0.0315 (inactive); in test [14] it was 0.819 (inactive); in test [16] it was 0.912 (inactive).

The values are drawn from PubChem BioAssay.
